# Source: PubChem (National Center for Advancing Translational Sciences (NCATS))
# APE1 inh = qHTS Assay for Inhibitors of the Human Apurinic/apyrimidinic Endonuclease 1 (APE1); DNA repair nuclease/redox regulator APEX1 (Homo sapiens), P27695; recombinant APE1, TAMRA/BHQ-2 abasic DNA cleavage fluorescence; Potency, µM (top dose mostly 65.8 µM), without a hit: at the top dose activity change, negative = inhibition, hits mostly inhibitors; 0.35% of 350,000 active; AID 2517, 2012;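 also: potency is read from the fitted curve at half-maximal effect; plate controls were vehicle for no effect and reference inhibitor for full effect; nearly all actives have a fitted effect of over 55% in size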
# Target sequence (P27695 whole entry, looked up): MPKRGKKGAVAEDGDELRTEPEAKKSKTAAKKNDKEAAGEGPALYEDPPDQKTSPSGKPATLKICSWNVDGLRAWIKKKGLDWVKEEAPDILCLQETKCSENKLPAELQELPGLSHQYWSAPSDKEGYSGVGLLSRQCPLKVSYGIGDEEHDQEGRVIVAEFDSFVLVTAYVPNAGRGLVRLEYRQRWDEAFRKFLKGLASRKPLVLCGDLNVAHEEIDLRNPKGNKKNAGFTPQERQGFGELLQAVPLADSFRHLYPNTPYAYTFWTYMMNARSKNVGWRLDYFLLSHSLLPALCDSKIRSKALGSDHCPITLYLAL
#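 APE1 at 0.75 nM preincubated 15 min at room temperature with compound. Reaction then started with 50 nM double-stranded THF-abasic substrate labelled with TAMRA/BHQ-2, and 525/598 nm fluorescence read kinetically. Activity taken as third-minus-first read difference, normalized to DMSO and NSC13755 controls.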
# GCN5L2 inh = qHTS Assay for Inhibitors of GCN5L2 | Histone acetyltransferase KAT2A (Homo sapiens), Q92830 | GCN5L2 HAT assay, ThioGlo1 CoA-SH fluorescence | 0.21% of 390,000 active | Potency, µM (top dose mostly 58.9 µM), without a hit: at the highest dose activity change, negative = inhibition, actives largely listed as inhibitors; also: potency is read from the fitted curve at half-maximal effect; % is scaled to controls: 0 for no effect and ±100 for the full control effect
#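 Titration-based screen in which CoA formation is detected via maleimide probe ThioGlo1 (50uM) turning fluorescent on thiol reaction; substrates H3(1-25) 75uM and acetyl-CoA 70uM, GCN5L2 20nM, 20 min incubation at room temperature.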
# RECQ1 inh = qHTS Assay for Inhibitors of RecQ-Like Dna Helicase 1 (RECQ1); ATP-dependent DNA helicase Q1 (Homo sapiens), P46063; 0.54% of 240,000 active; Potency, µM (titrated, usually from 57.3 µM), without a hit: at the top dose activity, negative = inhibition, most hits filed as inhibitors; RECQ1 DNA unwinding, red fluorescence kinetic read;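 also: potency is read from the fitted curve at half-maximal effect; plate controls were vehicle for no effect and no enzyme for full effect; nearly all actives have a fitted effect of over 30% in size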
#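 50 nM RECQ1T1 preincubated 15 min with compound in Tris pH 8.0 buffer with MgCl2, DTT, Tween-20 and 2.5 ug/ml poly(dI-dC); started with 200 nM TAMRA/BHQ-2 forked duplex and 2 mM ATP. Unwinding read as fluorescence (525/598 nm), two reads 2 h apart.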
# BLM inh = qHTS Assay for Inhibitors of Bloom's syndrome helicase (BLM) | AID 2528, 2010 | recombinant BLM DNA unwinding, fluorescence dequenching | RecQ-like DNA helicase BLM (Homo sapiens), P54132 | Potency, µM (doses to about 56.1 µM), for the others: at the highest dose activity change, negative = inhibition, usual class: inhibitors | 0.2% of 350,000 active;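 also: potency is read from the fitted curve at half-maximal effect; plate controls were vehicle for no effect and no enzyme for full effect; nearly all actives have a fitted effect of over 35% in size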
# FEN1 inh-1 = qHTS Assay for the Inhibitors of Human Flap endonuclease 1 (FEN1); Potency, µM (doses to about 114 µM), for inactives: top-dose activity change, negative = inhibition, actives largely listed as inhibitors; AID 588795, 2011; 0.35% of 390,000 active; Recombinant FEN1 flap cleavage, fluorescence, 15 min; P39748; also: potency is read from the fitted curve at half-maximal effect; % is scaled to controls: 0 for no effect and ±100 for the full control effect; nearly all actives have a fitted effect of over 65% in size
#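 Enzyme 10 nM, 15 min RT preincubation with compound; start with substrate 50 nM final; reads at 0 and 15 min; qHTS titration, four-parameter Hill fit.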
# PI5P4Ka inh = qHTS for Inhibitors of phosphatidylinositol 5-phosphate 4-kinase (PI5P4K). 1.2% of 330,000 active. max response, %. PI5P4Kalpha enzyme, ADP-Glo luminescence, 60 min; hits give low values; active = max response of -50% or lower; inconclusive = between -30% and -50%; inactive = -30% or higher; also: value at the top dose of about 77 µM; % is scaled to controls: 0 for no effect and ±100 for the full control effect
# Target sequence (P48426 whole entry, looked up): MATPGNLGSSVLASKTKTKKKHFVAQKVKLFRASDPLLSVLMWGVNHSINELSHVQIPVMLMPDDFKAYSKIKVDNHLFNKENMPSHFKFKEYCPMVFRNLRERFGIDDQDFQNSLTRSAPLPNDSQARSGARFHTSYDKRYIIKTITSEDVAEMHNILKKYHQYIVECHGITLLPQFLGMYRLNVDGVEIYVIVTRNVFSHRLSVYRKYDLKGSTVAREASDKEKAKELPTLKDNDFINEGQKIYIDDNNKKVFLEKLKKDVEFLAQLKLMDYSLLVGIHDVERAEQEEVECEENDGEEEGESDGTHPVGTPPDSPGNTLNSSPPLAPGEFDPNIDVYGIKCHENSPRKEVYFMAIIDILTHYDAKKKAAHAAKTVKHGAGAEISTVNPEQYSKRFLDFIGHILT
#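 Single end-point luminescence (ADP-Glo) quantified ADP from PI5P4Kalpha turnover; ATP 5 microM final, 1 h at RT, 0.1% CHAPS and 0.28 mM EGTA in HEPES pH 7.4.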
# FEN1 inh-2 = qHTS Assay for the Inhibitors of FEN1: Confirmatory Assay for Cherry-picked Compounds. Potency, µM, hits mostly inhibitors. AID 720498, 2013. shares compounds with FEN1 inh-1. FEN1 flap cleavage, TAMRA/BHQ2 fluorogenic DNA substrate. 79% of 880 active; also: potency is read from the fitted curve at half-maximal effect; nearly all actives have a fitted effect of over 60% in size
# * = called active by the depositor; i = inactive; ? = inconclusive; . = no result shown; [ ] = another dose, or the depositor's remark. In the library only some 1.5% were active in any assay of this set; here they are far more common. Unless noted, calls follow the shape of the dose curve; as a rule, active = well fitted curve in the direction sought with a large enough effect; inconclusive = small, poorly fitted or top-dose-only effect, or another doubt; inactive = no such curve, though single readings can be large; an effect the other way counts as inactive or inconclusive.
SMILES,APE1 inh,GCN5L2 inh,RECQ1 inh,BLM inh,FEN1 inh-1,PI5P4Ka inh,FEN1 inh-2
CCOc1ccccc1N1CCN(C/C=C/c2ccc(N(C)C)cc2)CC1,3.3%,-9.7%,-7.7%,-3.0%,-13.1%,-4.9,.
Clc1ccc(-c2csc3ncnc(Sc4nnnn4C4CC4)c23)cc1,.,.,.,.,-26.4%,.,.
O=C(N/N=C/c1ccncc1)c1cccc(S(=O)(=O)Nc2ccc(Cl)cc2)c1,15.2%,-11.5%,i,?,?,-5.5,67.5*
O=C(COC(=O)c1cc2c(s1)CCCC2)Nc1ccc(Cl)cn1,3.0%,-3.8%,-4.0%,-1.9%,-4.7%,0.7,.
C=CCNc1oc(-c2cccc(Br)c2)nc1C#N,-1.9%,.,.,.,.,.,.
CN(Cc1cccs1)c1ncnc2ccc(-c3ccc4cn(C)nc4c3)cc12,.,.,.,.,.,.,67.5*
O=S(=O)(c1ccc(Br)cc1)c1nnn2c1nc(NCCc1ccccc1)c1sccc12,.,-13.9%,.,-3.0%,16.7%,.,.
CCCC(=O)N1CCN(c2nc3ccc(F)cc3s2)CC1,.,-1.7%,.,1.4%,-7.3%,.,.
COc1cccc2c1C(=N)c1c(O)c3c(c(O)c1C2=O)CC(O)(C(C)=O)CC3OC1CC(N)C(O)C(C)O1 (stereo not drawn),.,.,.,.,11.2µM*,2.5,23.9*
Nc1ccc(C(=O)O)c(O)c1,1.4%,-5.5%,9.4%,-12.4%,16.9%,?,.
CCc1ccc(NC(=O)CSc2nc3c([nH]c4ccccc43)c(=O)n2C)cc1,.,-6.0%,.,-0.2%,19.5%,.,.
CCOc1ccc(C2c3[nH]c4ccccc4c3CCN2C(=O)CCc2ccccc2)cc1 (stereo not drawn),.,-14.6%,.,-9.9%,3.4%,.,.
O=C(COc1ccccc1C(=O)Nc1ccccc1)Nc1ccc(Br)cc1,.,.,.,.,-11.5%,.,.
COc1cc(C)c2c(c1C=O)Oc1c(c(C)c(O)c3c1C(O)OC3=O)OC2=O (stereo not drawn),12.6µM*,-24.1%,14.1µM*,-1.7%,?,-63.7*,75.7*
O=C(COc1ccccc1C(=O)Nc1cccc([N+](=O)[O-])c1)Nc1ccc(Br)cc1,.,.,.,.,7.4%,.,.
O=C(C[n+]1cccc2cccc(O)c21)c1ccc(F)cc1,.,.,.,.,0.2%,.,.
COc1ccc(OC)c(-c2csc(NC(=O)COC(=O)C3CCC3)n2)c1,-14.0%,-12.3%,.,.,-19.0%,6.4,.
CCCOC(=O)C1=C(C)CS[C@@H]2[C@H](NC(=O)COc3ccccc3)C(=O)N12,.,.,.,.,-7.0%,.,.
O=C(O)CN1C(=O)/C(=C/c2ccc(N3CCCCC3)o2)SC1=S,1.4%,-19.2%,-3.3%,-2.5%,44.7µM*,?,47.8*
C[C@@]12C=Cc3occc3[C@H]1CC[C@@]13C[C@@H](CC[C@H]12)[C@@](O)(CO)C3,-4.7%,1.6%,-17.3%,3.3%,.,.,.
O=C(CN1C(=O)/C(=C/c2ccco2)SC1=S)Nc1ccc(C(=O)O)c(O)c1,?,?,.,42.7%,3.3%,-67.5*,26.9*
O=C(N/N=C/c1cc(Cl)c(O)c(Cl)c1)c1cc2c(ccc3ccccc32)o1,-38.1%,?,.,-15.2%,50.1µM*,-76.7*,?
CN(C)CC/C=C1/c2ccccc2CSc2ccccc21,15.8%[21 µM],.,.,.,.,.,.
CCOc1ccc(Nc2c3ccccc3nc3ccccc23)cc1,-6.6%,-6.4%,-27.1%,-3.7%,44.7µM*,4.1,42.6*
NCC(O)COc1cccc2ccccc12 (stereo not drawn),-3.9%,11.0%,14.8%,.,.,.,.
SMILES,APE1 inh,GCN5L2 inh,RECQ1 inh,BLM inh,FEN1 inh-1,PI5P4Ka inh,FEN1 inh-2
Nc1ccc(C(=O)C(=O)c2ccc(N)cc2)cc1,15.1%,0.3%,i,-2.8%,17.3%,0.6,.
CC1=CCc2c(cc3oc(C)cc(=O)c3c2O)OC1,0.7%,-3.4%,i,0.7%,.,.,.
CC(Oc1ccccc1)C(=O)N[C@@H]1C(=O)N2C(C(=O)OCC3CCCCC3)C(C)(C)S[C@H]12 (stereo partly drawn),.,.,.,.,-12.9%,.,.
Cc1ccc2oc(-c3ccc(C)c(NC(=O)COc4ccc(Cl)cc4)c3)nc2c1,.,.,.,.,0.6%,.,.
CCN(CC)c1ccc(C=C2SC(=S)NC2=O)cc1,.,.,.,.,-28.9%,?,?
O=C(Nc1ccc(N2CCN(C(=O)c3ccccc3)CC2)cc1)c1ccc([N+](=O)[O-])o1,14.3%,-3.7%,14.8%,-5.2%,-0.7%,-3.4,26.9*
Cc1nc2ccccc2c(=O)n1/N=C/c1ccc(O)c(O)c1O,-18.0%,-20.5%,.,-18.2%,?,-86.1*,10.7*
CN(C)C=Nc1ccc2nc3c(cc2c1)[nH]c1ccccc13,-18.1%,-20.4%,.,-6.7%,?,-6.1,30.1*
Cc1nnc(NC(=O)c2sc3nc(-c4cccs4)cc(C(F)(F)F)c3c2N)s1,-9.3%,-4.0%,?,-12.5%,?,-14.4,?
O=C1CSC(=S)N1c1ccc(F)c(Cl)c1,29.4%,-2.8%,.,-4.6%,-16.1%,2.4,.
O=C(CNC(=O)C(c1ccccc1)c1ccccc1)OCC(=O)c1cccc2ccccc12,.,.,.,.,-4.6%,.,.
CC1CC(C)CN(S(=O)(=O)c2ccc3c(c2)CCN3C(=O)CCC(=O)O)C1 (stereo not drawn),-7.0%,-4.6%,.,1.6%,18.8%,0.8,.
C#CCOc1ccc(-c2no[n+]([O-])c2C#N)cc1,-9.3%,.,.,.,.,.,.
